Laboratory results as given in ChEMBL document CHEMBL1157539, “Thousands of chemical starting points for antimalarial lead identification” (Nature, 2010).

What was measured:
Type in all cases: functional
[1] = test system: Plasmodium falciparum; assay: GSK_TCMDC: Inhibition of Plasmodium falciparum 3D7 in whole red blood cells, using parasite LDH activity as an index of growth. Test compounds present at 2uM
[2] = test system: Plasmodium falciparum; assay: GSK_TCMDC: Inhibition of Plasmodium falciparum Dd2 in whole red blood cells, using parasite LDH activity as an index of growth. Test compounds present at 2uM
[3] = test system: HepG2; assay: GSK_TCMDC: Percent inhibition of human HepG2 cell line. Test compounds present at 10uM.

| Structure (SMILES) | Inhibition [1] [%] | Inhibition [2] [%] | Inhibition [3] [%] |
| --- | --- | --- | --- |
| Br.CCCC1N=C(N)N=C(N)N1c1ccc(C)cc1 (centres undefined) | 94 | 2 | 1 |
| Cc1cc(S(=O)(=O)N2CCCCC(c3ccc(C(F)(F)F)cc3)=N2)c(Cl)cc1Cl | 97 | 97 | 17 |
| FC(F)(F)c1ccc(-c2ccc(CNC3CCN(CCN4CCOCC4)CC3)cc2)cc1 | 100 | 74 | 44 |
| CCOC(=O)C1=C(C)N=c2sc(=Cc3ccccc3O)c(=O)n2C1c1ccc(OC)c2ccccc12 (centres undefined) | 97 | 38 | 0 |
| Cc1ccc(S(=O)(=O)N(C)c2ccccc2C(=O)Nc2ccccc2Oc2ccccc2)cc1 | 98 | 90 | 5 |
| CC(C)CNC(=O)c1cncc(-c2ccc(CN3CCC(N4CCCC4)CC3)cc2)c1.O=C(O)C(F)(F)F | 100 | 42 | 25 |
| CC(C)c1cccc(C(NC(=O)[C@H]2Cc3ccccc3CN2C(=O)c2cccc(N3CCOCC3)c2)C2CCCC2)c1 (some centres undefined) | 94 | 96 | 3 |
| CCCCC(=O)Nc1nc2ccc([N+](=O)[O-])cc2s1 | 91 | 69 | 9 |
| CC(CN(C)C)C(=O)Nc1cccc(-c2cccc(-c3nc4cc(F)ccc4[nH]3)c2)c1 (centres undefined) | 100 | 94 | 29 |
| Cc1cc(Nc2ccc(O)cc2)nc2cc(O)ccc12.Cl | 100 | 9 | 0 |
| CC(C)C[C@H](NC(=O)c1cc(-c2ccc(F)cc2)no1)C(=O)O.CC(C)C[C@H](NC(=O)c1conc1-c1ccc(F)cc1)C(=O)O | 82 | 4 | 7 |
| Br.CCCCCCCCn1c2c(c(=N)c3c1CCC3)CCCC2 | 100 | 100 | 57 |
| C=CCN(c1nc(NC)nc(NCc2c(OC)cccc2OC)n1)C1CCCC1 | 85 | 70 | 18 |
| Cc1c(CNCCCNc2cc(=O)c3ccccc3[nH]2)sc(C(F)=C(F)F)c1Br.Cl | 94 | 18 | 7 |
| CNC(=O)c1cnc(Nc2ccc(OCC(O)CN(C)C)cc2)nc1Nc1cccc([N+](=O)[O-])c1.O=C(O)C(F)(F)F (centres undefined) | 100 | 94 | 52 |
| CC(=O)Nc1ncc(C(=O)Nc2cccc(-c3ccc(-c4nc5cc(F)ccc5[nH]4)cc3)c2)s1 | 94 | 78 | 18 |
| CN(C)CCOc1ccc(-c2cc(-c3ccncc3)c(-c3ccc(Cl)c(O)c3)[nH]2)cc1.Cl | 98 | 100 | 25 |
| COc1ccc2nccc(NCC3(O)CCC(NCc4ccc5c(n4)NC(=O)CS5)CC3)c2n1.Cl (centres undefined) | 100 | 23 | 16 |
| Cc1cc(C(=O)Nc2nc(-c3ccccn3)nc3ccsc23)no1 | 98 | 90 | 44 |
| O=C(Nc1cccc(-c2cccc(-c3nc4cc(C(F)(F)F)ccc4[nH]3)c2)c1)c1ccc(=O)[nH]n1 | 100 | 26 | 63 |
| O=C(NC1CCCCN(Cc2ccc3c(c2)OCCO3)C1)c1cc(-c2ccccc2F)cs1.O=C(O)C(F)(F)F (centres undefined) | 92 | 19 | 8 |
| O=C(O)C(F)(F)F.OCCN1CCN(Cc2ccc(-c3cccc(-c4nc5cc(F)ccc5[nH]4)c3)cc2)CC1 | 100 | 61 | 21 |
| COc1cccc(C2=CC(C)(C)Oc3cc(OCCN(C)C)ccc32)c1.Cl | 97 | 96 | 57 |
| COc1cc(C=NNc2ccnc3cc(Cl)ccc23)ccc1O | 100 | 100 | 15 |
| Nc1ncnc2nc(-c3ccc(F)cc3)cc(-c3ccc(NC(=O)c4ccccc4)cc3)c12 | 100 | 97 | 0 |
| CS(=O)(=O)Nc1cccc(-c2cnc3[nH]cc(-c4cc(N)cc(C(=O)O)c4)c3c2)c1 | 96 | 96 | 40 |
| CN1CCCC1CCNc1ncc2c(-c3ccc(NC(=O)Nc4cc(C(F)(F)F)ccc4F)cc3)nn(C)c2n1.O=C(O)C(F)(F)F (centres undefined) | 96 | 72 | 74 |
| CCN(CCCN1CCCCC1)c1cc(C)nc(Nc2cccc3c2CCCC3)n1.O=C(O)C(F)(F)F | 92 | 46 | 60 |
